ChEMBL document CHEMBL2218924, “A broad activity screen in support of a chemogenomic map for kinase signalling research and drug discovery” (Biochem J, 2013)

molecular target: T1, Serine/threonine-protein kinase Sgk3 (Homo sapiens) (UniProt Q96BR1); settings: at 1 µM
T1 sequence (whole entry): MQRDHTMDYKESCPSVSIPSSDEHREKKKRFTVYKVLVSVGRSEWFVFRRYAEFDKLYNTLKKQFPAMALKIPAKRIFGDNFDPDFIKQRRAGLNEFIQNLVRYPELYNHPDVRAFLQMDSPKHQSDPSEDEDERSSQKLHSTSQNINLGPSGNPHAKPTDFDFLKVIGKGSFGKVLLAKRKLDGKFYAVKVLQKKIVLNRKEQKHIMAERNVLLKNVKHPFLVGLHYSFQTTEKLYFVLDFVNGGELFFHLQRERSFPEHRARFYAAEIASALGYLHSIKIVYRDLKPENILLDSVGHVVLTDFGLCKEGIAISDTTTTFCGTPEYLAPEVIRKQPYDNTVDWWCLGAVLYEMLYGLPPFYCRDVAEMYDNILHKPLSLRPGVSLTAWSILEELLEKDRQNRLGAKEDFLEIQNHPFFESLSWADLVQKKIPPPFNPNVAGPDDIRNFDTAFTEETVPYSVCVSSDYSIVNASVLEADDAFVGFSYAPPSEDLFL

Row | SMILES | residual activity [%]
1 | CCN(CC)CCNC(=O)c1c(C)[nH]c(/C=C2\C(=O)Nc3ccc(Cl)cc32)c1C | 115
2 | Cc1nc(-c2ccccc2)c(-c2ccncc2)o1 | 108
3 | Cc1ccc(NC2=CC(=O)c3sc(C)nc3C2=O)cc1 | 96
4 | Nc1n[nH]c2nnc(-c3c(-c4ccccc4)nn4ccccc34)cc12 | 106
5 | Oc1ccc(-c2nc(-c3ccc(F)cc3)c(-c3ccncc3)[nH]2)cc1 | 109
6 | NCCNc1ncc(C(N)=O)c(Nc2cccc(C(F)(F)F)c2)n1 | 82
7 | O=Nc1c(-c2c(O)[nH]c3ccccc23)[nH]c2ccccc12 | 89
8 | CCCCc1c(-c2ccc(O)cc2)[nH]c2nccnc12 | 98
9 | O=C1c2ccccc2-[n+]2ccc3c([nH]c4ccccc43)c21 | 99
10 | Cc1nc2cc3nc(-c4cccs4)cnc3cc2n1C | 94
11 | CCC(=O)Nc1ccc2ncnc(Nc3cccc(Br)c3)c2c1 | 105
12 | O=C1NC(=O)c2c1c1c3ccccc3[nH]c1c1[nH]c3cc(Br)ccc3c21 | 96
13 | Cc1cc2ncc(-c3ccccc3)nc2cc1C | 108
14 | C[C@@H](N)[C@H]1CC[C@H](C(=O)Nc2ccncc2)CC1 | 101
15 | O=C(Nc1cccc(Nc2nccc(Nc3cccc(C(F)(F)F)c3)n2)c1)C1CC1 | 126
16 | CCOc1cc2ncnc(Nc3cccc(Br)c3)c2cc1OCC | 108

Row | SMILES | residual activity [%]
17 | NC(=O)Nc1sc(-c2ccc(F)cc2)cc1C(N)=O | 93
18 | COc1cc2ncnc(Nc3ccc(Oc4ccccc4)cc3)c2cc1OC | 110
19 | CN(C)CCCn1cc(C2=C(c3c[nH]c4ccccc34)C(=O)NC2=O)c2ccccc21 | 101
20 | Nc1ncnc2c1cnn2-c1ccccc1 | 94
21 | CC#CC(=O)Nc1cc2c(Nc3ccc(F)c(Cl)c3)ncnc2cn1 | 102
22 | CC(C)n1cnc2/c(=N/c3cccc(Cl)c3)nc(NCCO)[nH]c21 | 107
23 | COc1ccc(CNc2nc(N(CCO)CCO)nc3c2ncn3C(C)C)cc1 | 114
24 | COc1cc2ncnc(N3CCN(C(=O)Nc4ccc(Oc5ccccc5)cc4)CC3)c2cc1OC | 104
25 | O=C(O)c1ccc2c3c1cccc3c(=O)n1c3ccccc3nc21 | 105
26 | COc1cc2ncnc(Nc3ccc(NC(=O)c4ccccc4)cc3)c2cc1OC | 96
27 | COc1ccc(S(=O)(=O)N(CCO)c2ccccc2CN(C)C/C=C/c2ccc(Cl)cc2)cc1 | 98
28 | CN(C)c1ccc(/C=C2\C(=O)Nc3ccccc32)cc1 | 106
29 | Nc1ccc2ncnc(NCCc3ccc(Oc4ccccc4)cc3)c2c1 | 109
30 | COc1cccc(-c2cc(=O)c3ccccc3o2)c1N | 104
31 | CNc1cc2c(Nc3cccc(Br)c3)ncnc2cn1 | 103
32 | Cn1cnc2cc3c(Nc4cccc(Br)c4)ncnc3cc21 | 107
